In PubChem BioAssay AID504607 (Sanford-Burnham Center for Chemical Genomics, 2011) one finds inhibition data, which are given here for 87 compounds.

Structures are written as SMILES. In all, about 6,200 compounds went through this assay and about 4,800 (77%) were called active. The set was probably picked from earlier hits. A selection follows. A number with no mark means an inactive call.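 How the source made its calls: active means mean inhibition at 8 µM reaching about 37%, which flags the compound as non-specific (limit read from the data); inactive means the rest.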

A short description of this experiment: luminescence decrease from intact luciferase reporter – cell-based, single concentration, SaOS-2, counter-screen for Mdm2/MdmX interaction inhibitor project, confirmation (AID 504607).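 Further: p53-null SaOS-2 cells with luciferase driven by a doxycycline-inducible promoter; compound on cells about two nights before reading with doxycycline added after day one.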 The following applies: SaOS-2 full-length luciferase counterscreen, at 8 µM, active compounds read high.
For `CCCCNC(=O)C(C)N(CCN(C)C)C(=O)CCCCCN1C(=O)NC(c2ccc(Cl)cc2)C(C(=O)OCc2ccccc2)=C1C` (configuration not stated), the inhibition is 27.8%.
With `CC(C)n1cnc2c(Nc3cccc(Cl)c3)nc(N(CCO)CCCO)nc21`, the inhibition is 47.6% (active).
Consider `NS(=O)(=O)c1ccc(N=Nc2c(O)[nH]c3ccc(Br)cc23)cc1`, for which the inhibition is 86.5% (active).
Consider `COc1ccc2c(c1OC)C(=O)OC2Nc1nc(-c2ccccc2)cs1` (configuration not stated), for which the inhibition is 51.2% (active).
The value for `Cc1ccccc1OCCOc1ccc([N+](=O)[O-])cc1/C=N/n1cnnc1` was 89% (active); that for `Cc1ccnc(NC(=O)C2CCN(S(=O)(=O)c3c(C)c(C)cc(C)c3C)CC2)c1` was 46% (active).
As for `CCOc1cc(/C=C/c2nc3ccccc3c(=O)[nH]2)cc(Br)c1OC`, the inhibition is 57.5% (active).
The value for `O=C(NCC1CCCO1)c1cc2c([nH]c3ccccc32)c(-c2ccc(F)cc2)n1` (configuration not stated) was 74.8% (active); that for `FC(F)(F)c1ccc(CN2C[C@@H]3C(c4ccccc4)C4(c5ccccc5)CC3(C4)[C@H]2c2ccccc2)cc1` (some centres not stated) was 27.2%; that for `O=[N+]([O-])c1ccccc1S(=O)(=O)Nc1cccc2cccnc12` was 56.4% (active).
The value for `CCNC(=O)c1c(O)c2cccc3c2n(c1=O)CC3` was 22.6%; that for `CCN1C(=O)c2cccc3c(S(=O)(=O)Nc4ccccc4O)ccc1c23` was 76.6% (active); that for `CCOC(=O)c1c(-c2ccc(C)cc2C)csc1NC(=O)CSc1nnnn1C` was 73.6% (active).
Take `CC(=O)Nc1ccc(NC(=O)C(C)OC(=O)c2ccccc2C(=O)c2ccc(Cl)c([N+](=O)[O-])c2)cc1` (configuration not stated): the inhibition was 52.9% (active).
The value for `CN(NC(=O)c1ccccc1F)c1nc(C(F)(F)F)nc2ccccc12` was 63.5% (active); that for `COc1cc(NC(=O)c2ccccc2NS(=O)(=O)c2ccc(Cl)s2)cc(OC)c1` was 40.5% (active).
With `Cc1cc(NC(=O)/C=C/C(=O)N(c2ccccc2C)C(C(=O)NC2CCCC2)c2ccc(F)cc2)no1` (configuration not stated), the inhibition was 28.7%.
The value for `C[C@@H]1C[C@@H]2O[C@H]2/C=C\C=C\C(=O)Cc2c(Cl)c(O)cc(O)c2C(=O)O1` was 33.8%; that for `CCSc1nsc(NC(=O)Nc2cccc(C(C)=O)c2)n1` was 41% (active).
For `O=C(CCCN1C(=O)/C(=C/c2ccco2)SC1=S)Nc1ccccc1`, the inhibition is 50% (active).
The value for `Cc1nnc(NC(=O)Nc2ccc(Cl)c(Cl)c2)s1` was 33.4%; that for `CC[C@]1(C(=O)OC)[C@H]2C(=O)N(Cc3ccccc3)C(=O)[C@H]2[C@H]2CN=C(SCc3ccc(C#N)cc3)N21` was 54.6% (active); that for `COc1cccc(CNCCc2c[nH]c3ccccc23)c1OCc1ccccc1F` was 42% (active).
With `COc1ccc(/C=C/C(=O)c2ccc(NS(=O)(=O)c3ccc(C)cc3)cc2)cc1O`, the inhibition was 65.2% (active).
The value for `Cc1nc(N=C(N)N)nc2c(C)cccc12` was 63.3% (active); that for `Oc1ccc(/C=N/Nc2nc(-c3ccccc3F)nc3ccccc23)c(O)c1` was 31%.
The value for `Cc1ccc2[nH]c(=O)c(CN(CCCN(C)C)C(=O)Nc3cccc(Cl)c3)cc2c1` was 66.6% (active); that for `Cc1cc(C(=O)NC2CCCc3c2cnn3-c2cccc(C)c2C)c(C)o1` (configuration not stated) was 91% (active).
On to `O=C(/C(=C/c1cccc(Cl)c1)c1nc2ccccc2[nH]1)c1ccccc1`, for which the inhibition was 97.6% (active).
The value for `CC[C@H]1CN2CCc3cc(OC)c(OC)cc3[C@@H]2C[C@@H]1C[C@H]1NCCc2cc(OC)c(OC)cc21` was 51.2% (active); that for `CN(c1ccc2nc3ccccc3c(=O)n2n1)C1CCCCC1` was 27.7%; that for `C=CCSc1nsc(NC(=O)Nc2cccc(C(C)=O)c2)n1` was 21.9%.
The value for `C=CCn1c(SCc2c(C)noc2C)nc2sc3c(c2c1=O)CCC(C)C3` (configuration not stated) was 52.9% (active); that for `C=CCn1c(C)cc(C2=NNC(=NCC)SC2)c1C` was 24.4%.
In the case of `CCCc1nc(NCc2ccc3c(c2)OCO3)c2nnn(Cc3ccccc3Cl)c2n1`, the inhibition was 91.5% (active).
The value for `CC(C)Cc1nc(Nc2ccc(S(=O)(=O)N3CCCC3)cc2)c2nnn(Cc3ccccc3)c2n1` was 24.1%; that for `Oc1c(Cl)cc(Cl)c(Cl)c1Cc1c(O)c(Cl)cc(Cl)c1Cl` was 26.8%.
Take `COc1ccc(N=Cc2c(O)[nH]c3ccccc23)cc1OC`: the inhibition is 65.3% (active).
Take `N=c1n(CCc2ccccc2)c2ccccc2n1Cc1ccccc1F`: the inhibition is 69.7% (active).
Take `COc1ccc(-c2nc(-c3ccccc3)no2)c(OC)c1`: the inhibition is 95.8% (active).
For `O=C(Nc1ccc2c(c1)OCCO2)C1CCCC1`, the inhibition was 88.1% (active).
`COc1ccc(CN(C)C(=O)c2cc(-c3ccc(C)cc3C)nc3ccccc23)c(OC)c1OC`: the inhibition is 62.1% (active).
The value for `COc1c(C)c2c(c(O)c1C/C=C(\C)CCC(=O)O)C(=O)OC2` was 22.9%; that for `Cc1[nH]c(=O)c(C(=O)/C=C/c2ccccc2)c2c1CCCC2` was 53.3% (active).
The value for `Cc1ccc(OCCOCCOc2ccc(Br)cc2/C=N\NC(=O)c2ccncc2)cc1` was 45.5% (active); that for `COC(=O)c1sc(-c2ccc(C(C)(C)C)cc2)cc1NC(=O)/C=C/C(=O)O` was 55.9% (active).
For the compound `CCOC(=O)c1c(NC(=O)c2ccc(S(=O)(=O)N(C)CC3CCCO3)cc2)sc2c1CC(C)(C)NC2(C)C` (configuration not stated), the inhibition is 62.7% (active).
The value for `CCn1cc(CN2CCC(C(=O)Nc3cccc(-c4cccc(Cl)c4)c3)CC2)c(C)n1` was 74.2% (active); that for `COc1ccc2[nH]c(=O)c(CN(Cc3cccnc3)S(=O)(=O)c3ccccc3F)cc2c1` was 56.2% (active).
The value for `COc1cc(NS(=O)(=O)c2ccc3ccccc3c2)c2ncccc2c1` was 22.5%.
As for `CCc1ccc(-c2cc3c(=O)n(CC(=O)NCCCN4CCN(Cc5ccccc5)CC4)nc(C)n3n2)cc1`, the inhibition is 60.8% (active).
As to `O=C(c1[nH]ncc1-c1ccc(Cl)cc1)C1CO1` (configuration not stated), the inhibition was 45.8% (active).
Regarding `CCN(CC)c1ccc(/C=N/NC(=O)c2cnccn2)c(O)c1`, the inhibition is 37.9% (active).
The value for `CC1CCN(C(=O)c2ccc(S(=O)(=O)Cc3cc(F)ccc3F)c([N+](=O)[O-])c2)CC1` was 44.1% (active).
The value for `Cc1cc(C)c2[nH]c(=O)c(CN(Cc3ccccc3)C(=S)NCCCN(C)C)cc2c1` was 58.1% (active).
With `Cc1[nH]c(C)c(S(=O)(=O)N2CCN(c3cccc(C(F)(F)F)c3)CC2)c1C(=O)N1CCCCC1`, the inhibition is 54.6% (active).
In the case of `O=C(CC(O)(C(F)(F)F)C(F)(F)F)Nc1ccc(Cl)c(Cl)c1`, the inhibition was 58.1% (active).
As to `CCCCCCCCCCOC(=O)Cn1c(COc2cccc(OC)c2)[n+](C)c2ccccc21`, the inhibition is 31.2%.
The value for `O=C(NCC#CCSc1nnc(-c2cccc3ccccc23)o1)c1cccs1` was 22.6%; that for `CC(C)(C)Nc1nc(-c2ccccn2)nc2ccccc12` was 23.3%; that for `CCN1CCN(CCNC(=O)c2ccc(/C=C3/Sc4ccccc4N(Cc4cccc(C)c4)C3=O)cc2)CC1` was 27.6%.
In the case of `Cc1ccc(-c2cn3cc(C)ccc3n2)cc1`, the inhibition was 29%.
The value for `COc1ccc(-c2cc(C(=O)N(C)Cc3ccc(OC)c(OC)c3OC)c3ccccc3n2)cc1OC` was 97.7% (active).
The value for `CSc1nc(-c2ccccc2)nc(C(Cl)Cl)n1` was 49.7% (active); that for `CCN(CC)c1ccc(/C=N/Nc2nc(C)cc(C)n2)c(O)c1` was 38.6% (active); that for `Cc1cccn2c(=O)c3cc(C(=O)NCCN4CCOCC4)c(=N)n(Cc4cccnc4)c3nc12` was 57.1% (active).
In the case of `COc1ccc2cc1Oc1ccc(cc1)C[C@H]1c3cc(c(OC)cc3CCN1C)Oc1c(O)c(OC)cc3c1[C@H](C2)N(C)CC3`, the inhibition was 51.1% (active).
The value for `Cc1cccc(NC(=O)c2nc(S(=O)(=O)Cc3ccccc3)ncc2Cl)c1` was 50.9% (active); that for `Cc1cc(CNC(=O)c2cccc([N+](=O)[O-])c2)c2ccccc2n1` was 41.5% (active); that for `CCCCC(O)(CCCC)C(=O)NN(C(=O)CCl)c1ccccc1` was 34%.
The value for `Cn1nc(-c2ccccc2)c(CSc2cccc(Cl)c2)c1Cl` was 51.5% (active).
For the compound `COC(=O)Cc1[nH]n(-c2nc3ccccc3s2)c(=O)c1C(C)=Nc1ccc(OC)cc1`, the inhibition was 26.2%.
The value for `COc1cccc2sc(NNC(=O)c3nc4ccccc4s3)nc12` was 68.2% (active).
The value for `CSc1nnc(NC(=O)c2nc(S(=O)(=O)Cc3ccc(C)cc3)ncc2Cl)s1` was 49.9% (active); that for `CCOc1cc(N2CCOCC2)c(OCC)cc1NC(=O)COc1cccc2cccnc12` was 39.6% (active); that for `CCc1ccc(N(CC)c2ncnc3nc[nH]c23)cc1` was 41.2% (active).
The value for `COc1cccc(-c2sc3ccc(OC)cc3c2-c2ccc(OCCN3CCCCC3)cc2)c1` was 32.7%.
In the case of `O=C(Nc1ccccc1Cl)/C(Cl)=C(\Cl)S(=O)c1ccccc1` (configuration not stated), the inhibition is 1.94%.
Take `Clc1cccc(Cl)c1OCCOCCNCc1ccccc1`: the inhibition was 33%.
Take `CN(Cc1ccccc1)CC(O)COc1ccc(CNCc2cc3ccccc3s2)cc1` (configuration not stated): the inhibition is 79.3% (active).
As to `Cc1cccc2sc(N(CCCN(C)C)C(=O)CCS(=O)(=O)c3ccccc3)nc12`, the inhibition was 14.4%.
The value for `Fc1ccccc1/C=C1\CCCC2=C1Nc1ncnn1C2c1ccccc1F` (configuration not stated) was 3.26%.
On to `Cc1cc2cc3c(cc2nc1SCC(=O)Nc1c(C)cccc1C)CCC3`, for which the inhibition was 60.3% (active).
Take `CNC[C@H](CC1CCCCC1)NC[C@H](NCCC1CCCC1)[C@H](C)O`: the inhibition was 30.2%.
Turning to `O=C(/C=C/Sc1ncn[nH]1)c1ccc(Cl)cc1`, the inhibition is 51% (active).
Turning to `Cc1ccsc1C(=O)OCC(=O)c1cc(C)n(CC2CCCO2)c1C` (configuration not stated), the inhibition is 28.9%.
With `NC(N)=N/N=C/c1ccc(OCc2ccc(Cl)cc2Cl)cc1`, the inhibition is 50.2% (active).
